Bioassay records: PubChem BioAssay, National Center for Advancing Translational Sciences (NCATS)
Only some compounds are listed: those with a hit (about 10% of all), similar ones and a draw of the others.
12-hLO inh: 12-hLO (ALOX12) enzyme inhibition; 150,000 compounds, 0.12% hits; Potency, µM (doses to about 57.1 µM), without a hit: at the top dose activity change, negative = inhibition, actives largely listed as inhibitors; AID 1452; P18054; purified 12-hLO, xylenol orange hydroperoxide absorbance; active = well fitted inhibition curve with a large enough effect; inconclusive = small, poorly fitted or top-dose-only effect; note: potency is the fitted concentration of half-maximal effect; nearly all actives have a fitted effect of over 55% in size
Target sequence (P18054 whole entry, looked up): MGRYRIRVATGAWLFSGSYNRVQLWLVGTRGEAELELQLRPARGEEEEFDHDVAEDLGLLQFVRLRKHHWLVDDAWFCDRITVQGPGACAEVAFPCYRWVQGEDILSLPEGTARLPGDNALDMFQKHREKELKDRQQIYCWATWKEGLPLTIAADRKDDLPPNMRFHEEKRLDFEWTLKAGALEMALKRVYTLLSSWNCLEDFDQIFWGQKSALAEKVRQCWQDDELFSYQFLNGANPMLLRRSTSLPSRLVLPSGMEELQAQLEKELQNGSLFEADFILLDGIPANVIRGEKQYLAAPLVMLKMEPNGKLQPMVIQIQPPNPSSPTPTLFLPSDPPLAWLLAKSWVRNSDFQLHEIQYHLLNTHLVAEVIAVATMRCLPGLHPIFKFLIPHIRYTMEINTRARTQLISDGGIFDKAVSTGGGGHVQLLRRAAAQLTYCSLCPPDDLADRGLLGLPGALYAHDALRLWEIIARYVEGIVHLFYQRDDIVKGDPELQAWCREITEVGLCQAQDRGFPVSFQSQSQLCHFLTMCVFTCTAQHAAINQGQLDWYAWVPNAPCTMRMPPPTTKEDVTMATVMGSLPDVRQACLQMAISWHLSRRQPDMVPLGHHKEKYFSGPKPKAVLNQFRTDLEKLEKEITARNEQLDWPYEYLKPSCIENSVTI
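Hydroperoxide output read as Fe(III)-xylenol orange absorbance, 573-to-405 nm ratio, after 30 min reaction with 40 uM arachidonic acid. Enzyme: 150 nM purified human 12hLO, 15 min compound preincubation; 25 mM Hepes pH 7.0, room temperature.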
ALDH1A1 block: blocks purified human ALDH1A1 activity; AID 1030; Potency, µM (series often up to 75.3 µM), for inactives: at the highest dose activity, negative = inhibition, usual class: inhibitors; Purified ALDH1A1, NADH fluorescence, propionaldehyde substrate; 220,000 compounds, 7.3% hits; P00352;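 note: potency is the fitted concentration of half-maximal effect; plate controls were no enzyme wells and a reference inhibitor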
LMNA splice mod: modulators of lamin A splicing; AID 1487; HeLa LMNA splicing GFP/RFP minigene ratio, 48 h; Potency, µM (top dose mostly 46.1 µM), for the others: at the highest dose ratio change, negative = inhibition, usual class: inhibitors; 200,000 compounds, 0.01% hits; active = well fitted inhibition curve with a large enough effect in the signal ratio, with a control signal flat, not every such curve was filed as active; inconclusive = small, poorly fitted or top-dose-only effect, or effect the other way, or a change in a side signal; the % refers to the signal ratio; note: potency is the fitted concentration of half-maximal effect
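S3 HeLa cells stably expressing lamin A-EGFP splicing minigene plus DsRed2, 600 cells/well, 48 h compound exposure at 37C. Laser-scanning cytometry; analysed as GFP (500-530 nm)/RFP (575-640 nm) total intensity ratio; 0.5% DMSO vehicle.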
PNC inhibitor: inhibitors of perinucleolar compartment assembly; PC3M PTB-GFP, PNC prevalence imaging, 16 h; hits give low values; activity change (PNC), negative = inhibition, % at 10 µM; 140,000 compounds, 3.1% hits;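 active = readout at or below -70, meaning at least 70% loss of cells showing the perinucleolar compartment, a nuclear body marking cancer cells; inconclusive = readout between -30 and a set limit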;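 note: plate controls were DMSO wells for no effect and camptothecin positive control wells for full effect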
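PC3M cells stably expressing PTB-GFP, 750–1000 cells/well, treated 16 h at 37 °C with compound (23 nl of library stock), in duplicate. After paraformaldehyde fixation and Hoechst stain, imaged at 20x; PNC prevalence scored by image analysis.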
HPGD block: HPGD (human) dehydrogenase inhibition; P15428; 150,000 compounds, 4.3% hits; Potency, µM, for the others: at the top dose activity change, negative = inhibition, usual class: inhibitors; purified HPGD, NADH fluorescence kinetic, PGE2 substrate; note: potency is the fitted concentration of half-maximal effect
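20 nM HPGD preincubated 15 min at room temperature with compound in 50 mM Tris-HCl pH 8, 0.01% Tween 20. Started with 1 mM NAD+ and 30 uM prostaglandin E2; NADH fluorescence (360/450 nm) read 5 times over 30-s intervals, last minus first.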
* marks the source's active call; other numbers are inactive results; u = inconclusive; x = not tested or not shown; [ ] = dose if it differs, or a comment. Unless noted, calls come from the whole dose curve; as a rule, active = well fitted inhibition curve with a large enough effect (not every such curve was filed as active); inconclusive = small, poorly fitted or top-dose-only effect, or another doubt; inactive = no such curve, though single readings can be large or run the other way. Unless noted, % is set by controls: 0 for no effect and ±100 for the full control effect.

SMILES | 12-hLO inh | ALDH1A1 block | LMNA splice mod | PNC inhibitor | HPGD block
CC1=NCCN1S(=O)(=O)c1cc([N+](=O)[O-])ccc1Cl | x | 7.9µM* | 0%[46 µM] | x | x
Cc1cc(C)nc(NC(=O)c2ccc(C)c([N+](=O)[O-])c2)n1 | 4% | 6% | -4% | u | 6%
CC1CN(Cc2csc(-c3ccc(Cl)cc3)n2)CC(C)O1 (stereo unspecified) | x | 16µM* | u | x | x
O=C(c1cnn(C(=O)c2cccc(S(=O)(=O)N3CCOCC3)c2)c1)c1cc(Cl)cc(Cl)c1O | x | 2% | u | x | x
CCOC(=O)CCN1C(=O)[C@H]2[C@H]3[C@H](O)[C@H](O)C/C(=N/OC[C@@H](O)COCc4ccco4)[C@@H]3CC[C@@H]2C1=O | x | 1%[13.5 µM] | x | x | x
c1ccc(CNc2oc(-c3ccccc3)nc2-c2cccc3ccccc23)cc1 | 3% | u | x | x | -27%
Cc1cc(C)cc(-c2nnc(SCC(=O)c3ccc4c(c3)OCCO4)o2)c1 | 3% | -2% | -4% | -29 | -5%
CC1CN(C(=O)N(C)C)CCN1C(=O)N(C)C (stereo unspecified) | -2% | 3% | -1% | -127* | -4%
O=C(c1csnn1)N1CCC2(CCN(Cc3cc(C(F)(F)F)cc(C(F)(F)F)c3)CC2)CC1 | 4% | -2% | x | x | -15%
CCOC(=O)c1cc(-c2ccccc2)n(-c2cccc(C(=O)Nc3ccc(F)c(F)c3)c2)c1C | x | x | -20%[46 µM] | x | x
N#CC1=C(N)NC(SCC(=O)c2ccc(Cl)cc2)=C(C#N)C12CCCC2 | -9% | 28µM* | -11% | -6 | u
Cn1cnnc1SCC(=O)OCN1C(=O)c2ccccc2C1=O | 5% | 0% | 3% | -17 | -7%
COc1ccccc1N1CCN(CCCC(=O)c2ccc(F)cc2)CC1 | 2% | 25% | 4% | 20 | 0%
COc1ccc(CNC(=O)Cn2cc3c(n2)CCCCC3)cc1 | 1% | 1.1µM* | -10% | u | 1%
N#Cc1c(-c2ccco2)cc(C2CC2)nc1SCC(=O)c1ccccc1 | -7% | u | 9% | -21 | x
CCC(=O)c1ccccc1OCCCN1C(=O)NC(C)(C)C1=O | 0% | 10µM* | 2% | -11 | -11%
CC(=O)N1CCc2ccccc2C1CC(=O)O (stereo unspecified) | x | 12% | x | x | x
COc1cc(NS(=O)(=O)c2ccc(NC(=O)c3ccco3)cc2)nc(OC)n1 | 6% | 2% | u | -82* | -5%
N#CCCCS(=O)(=O)c1nnnn1-c1ccc(F)cc1Br | x | 18µM* | x | x | -10%
Cn1c(CNC(=O)c2ccc(F)cc2)nc2ccccc21 | 2% | 6% | -10% | -29 | -10%
CN(C)C(=O)c1ccc(-n2cccn2)nc1 | x | -1% | 5%[46 µM] | x | x
O=C(c1cc2c(s1)CCCC2)N1CCN(Cc2ccc3c(c2)OCO3)CC1 | -11% | 14µM* | u | 12 | -27%
Cn1c(N2CCOCC2)c(/C=N/OC(=O)c2ccc(F)cc2)c2ccccc21 | 0% | -3% | u | -99* | -8%
O=C(Nc1ccccc1)N1CC[C@@]2(CCCN(C(=O)c3cccc(F)c3)C2)C1 | 0% | -3% | x | x | -1%
O=C(c1cccc(F)c1)N1CCC2(CCCN(c3ccccn3)C2)CC1 | 1% | u | x | x | -18%
SMILES | 12-hLO inh | ALDH1A1 block | LMNA splice mod | PNC inhibitor | HPGD block
CCc1ccc(OCC(=O)N(C)CCC#N)c(Br)c1 | 4% | 23% | 8% | -91* | -4%
Cc1cnc(CNc2ccnc(-c3ccccc3C)n2)cn1 | x | 6% | 6% | x | x
COc1cccc(N2CCN(C3CC(=O)N(c4ccc(C)c(Cl)c4)C3=O)CC2)c1 (stereo unspecified) | -5% | u | 6% | 1 | -14%
c1coc(CN=C2NC(=NCc3ccco3)c3ccccc32)c1 | -6% | 25µM* | 1% | -25 | -25%
COc1ccc(/C=N/NC(=O)c2nn(-c3ccc(Cl)cc3)c(=O)c3c(N)scc23)cc1 | u | 6.3µM* | -26% | 56 | 11µM*
CCCC(=O)n1nc(-c2ccco2)nc1SCc1ccccc1 | 12% | u | -11% | -9 | u
O=C(CCN1CCCCC1)c1csc2ccccc12 | -9%[11.4 µM] | 0.14µM* | x | x | -13%
COCC(=O)Nc1ccccc1-c1ccccc1 | x | -10% | u | x | x
CC[C@H]1CC[C@H]2[C@@H]3CC=C4C[C@H](OC(C)=O)[C@@H](N)C[C@@]4(C)[C@H]3CC[C@@]12C | -3%[11.4 µM] | 6%[13.5 µM] | x | x | -6%
